Shown is part of a subset that was picked to be rich in hits.
HIV RNase H inh-1 – blocks HIV-1 RNase H cleavage of RNA/DNA duplex. inhibition, % at 10 µM. 65,000 compounds, 1.9% hits. AID 565. RT-RNase H RNA/DNA duplex cleavage, fluorescence. P04585; in the data active = inhibition above about 50%
HIV RNase H inh-2 – confirmation of HIV-1 reverse transcriptase RNase H inhibitors | shares compounds with HIV RNase H inh-1 | Recombinant RT RNase H, fluorescent RNA/DNA duplex cleavage | AID 651 | 1,000 compounds, 39% hits | inhibition, % at 10 µM; in the data active = inhibition above about 48%; inconclusive = no clear call, values can overlap the other calls
Numbers without * were called inactive; ? = inconclusive.

SMILES | HIV RNase H inh-1 | others
Cc1nn(-c2ccc(F)cc2)c2c1cc(C#N)c1nc3ccccc3n12 | 42
COc1ccc(F)cc1S(=O)(=O)Nc1ccc(C)cc1 | -12
Clc1ccccc1-c1nnc2sc(-c3ccncc3)nn12 | -63
O=C1C(=O)N(CCCn2ccnc2)C(c2cccnc2)/C1=C(/O)c1ccc(Br)cc1 (centres undefined) | 1
COc1ccc(C2=NCC(CSc3nccc(=O)[nH]3)S2)cc1 (centres undefined) | -7
Cc1cc2c(cc(C(=O)NCc3cccnc3)n2Cc2ccc(Cl)cc2)o1 | 0
CCOC(=O)c1sc(NC(=O)CSc2n[nH]c(-c3ccccc3)n2)c(C#N)c1C | 83* | HIV RNase H inh-2=62*
COc1cccc(-n2c(SCC(N)=O)nc3c([nH]c4ccccc43)c2=O)c1 | 6
N#CC1(c2ccccc2)CCC(=NO)CC1 (centres undefined) | 3
CCOC(=O)C(C)Sc1nc(-c2ccc(OC)cc2)nc2c1c(=O)n(C)c(=O)n2C (centres undefined) | 38
CC1=C(C(=O)NCc2ccccn2)C2(CCC(C)CC2)OC1=O (centres undefined) | -5
Nc1c(C(=O)N2CCCCC2)sc(=S)n1-c1ccccc1 | 97* | HIV RNase H inh-2=77*
CCOCCn1c(CN2CCOCC2)nc2c1c(=O)[nH]c(=O)n2C | 2
Cc1cc2n(n1)C(c1ccsc1)Nc1ccccc1-2 (centres undefined) | -8
COC(=O)Cn1cnc2c(nnn2-c2cccc(Cl)c2)c1=O | -4
CCCc1cc(C(N)=O)c(NC(=O)C2CCCO2)s1 (centres undefined) | 76* | HIV RNase H inh-2=64*
COc1cc(NC(=O)c2cc(C(C)C)on2)cc(OC)c1OC | -5
O=c1c2cc(Cl)ccc2nc2ccc(N3CCCC3)nn12 | -25
CCn1c(SCC(=O)N2CCN(c3ccc(F)cc3)CC2)nnc1-c1ccncc1 | -3
O=C(CSc1nnnn1-c1ccc2c(c1)OCCO2)N1CCc2ccccc21 | 1
OC(CNC1CCCCC1)CN1CCN(CC(O)CNC2CCCCC2)CC1 (centres undefined) | -5
O=C1CN(C(=O)COC(=O)c2ccccc2NC(=O)c2ccco2)c2ccccc2N1 | -20
CCC(Oc1ccccc1)C(=O)Nc1ccc(-c2nnc(-c3ccco3)o2)cc1 (centres undefined) | 11
CCOC(=O)C(C)Oc1ccc(C2NC(=O)NC(C)=C2C(=O)Nc2ccccc2C)cc1 (centres undefined) | 4
O=C(CCn1c(=S)[nH]c2ccccc2c1=O)N1CCN(c2ccccn2)CC1 | -12
SMILES | HIV RNase H inh-1 | others
O=c1c(O)c(-c2ccc(O)cc2O)oc2cc(O)cc(O)c12 | 75* | HIV RNase H inh-2=59*
CCOC(=O)N1CC=C2C(C#N)=C(N)C(C#N)(C#N)[C@H](c3ccsc3)[C@H]2C1 | 6
COc1ccccc1N1CCN(C(c2cccs2)c2nnnn2C2CCCC2)CC1 (centres undefined) | 7
COc1ccccc1NC(=O)c1sc2nc(-c3ccco3)ccc2c1N | 84* | HIV RNase H inh-2=45
CSc1ncccc1C(=O)OCC(=O)Nc1cc(C(F)(F)F)ccc1N1CCOCC1 | 1
CCOc1ccc(C2C(C#N)=C(N)SC(N)=C2C#N)cc1OCC | 38
COc1cccc(NC(=O)CCS(=O)(=O)c2cccs2)c1 | -17
Cc1ccc2[nH]c(=O)c(C(c3nnnn3CC3CCCO3)N3CCCc4ccccc43)cc2c1 (centres undefined) | 10
c1cn(CC2(Cn3ccnc3)COC2)cn1 | -8
COc1cccc(NC(=O)N2CCN(Cc3nc4ccccc4c(=O)[nH]3)CC2)c1 | 0
CCOc1ncccc1C(=O)OCc1cc(=O)n2c(n1)sc1ccccc12 | 7
CC(C)C(c1nnnn1Cc1ccccc1)N(CCCO)Cc1cc2cc3c(cc2[nH]c1=O)OCO3 (centres undefined) | 89* | HIV RNase H inh-2=11
O=S(=O)(NCC(c1cccnc1)N1CCN(Cc2ccccc2)CC1)c1ccccc1 (centres undefined) | 1
COc1ccc(OC)c(S(=O)(=O)NCc2ccccc2)c1 | 16
COCCCN=C(c1ccco1)n1c(=S)nc(-c2ccco2)n(CCCOC)c1=S | 63* | HIV RNase H inh-2=3
CCOC(=O)c1sc(NC(=O)CSc2ncn[nH]2)c(C#N)c1C | 3
CCCCOC(=O)C(C)c1c(C)[nH]c(=S)[nH]c1=O (centres undefined) | 0
CCOC(=O)C(NCc1ccccc1OC)(NC(C)=O)C(F)(F)F (centres undefined) | -7
CC1SC(c2cccc(Cl)c2)NC1=O (centres undefined) | 60* | HIV RNase H inh-2=14
CCc1c(C(=O)O)[nH]c2ccc(Br)cc12 | -7
COC(=O)c1ccccc1S(=O)(=O)N(Cc1cc2cc3c(cc2[nH]c1=O)OCO3)C1CCCCC1 | 53* | HIV RNase H inh-2=52*
Cc1ccc(-c2cc(C(F)(F)F)n3ncc(C(=O)NCc4ccco4)c3n2)cc1 | 63* | HIV RNase H inh-2=42
Cc1ccc(CSc2nc3c(c(=O)[nH]2)CCC3)cc1 | -26
COC(=O)c1ccccc1NC(=O)CN1C(=O)C2CCCN2c2ncc(Cl)cc21 (centres undefined) | 60* | HIV RNase H inh-2=?
Cc1ccc2nc(NC(=O)CN(C)S(=O)(=O)c3cccc4nsnc34)sc2c1 | 51* | HIV RNase H inh-2=39
SMILES | HIV RNase H inh-1 | others
COc1ccc(Cn2nnnc2C(c2ccccc2Cl)N2CCN(C)CC2)cc1 (centres undefined) | -10
CC1CCc2cc(F)ccc2N1C(=O)c1ccc2c(c1)OCO2 (centres undefined) | -4
O=c1cnn(-c2ccccc2)c(-c2ccccc2)c1 | -20
C=CCOc1ccccc1/C=c1\sc2nc(=O)c(C)nn2c1=O | 13
Cc1onc(-c2ccccc2)c1C(=O)Nc1cccc(C#N)c1 | -40
CCOC(=O)Cc1nnc(NC(=O)COc2ccc(C)cc2)s1 | -3
O=C(CSc1nnnn1-c1ccc2c(c1)OCCO2)Nc1nc2c(s1)CCCC2 | -5
CC(C)OC(=O)c1nnn(-c2nonc2N)c1CN1CCCCCC1 | -6
CN(C)c1ccc2c(c1)N=C(c1ccco1)OP2(=S)N1CCOCC1 (centres undefined) | 89* | HIV RNase H inh-2=68*
c1ccc(Cn2nnc3c(N4CCCC4)ncnc32)cc1 | -15
CC1(C)Cc2ccccc2C(N)=C1C#N | -69
COc1ccc(CNC(=O)CSc2nnnn2-c2ccc(O)cc2)cc1 | 19
O=C(CSCC(=O)NCc1ccco1)NCc1ccco1 | -11
COCCCn1c(-c2ccco2)nc2ccccc2c1=O | -24
O=C(NCCN1CCCC1)c1ccc2c(=O)n(CCc3ccccc3)c(=O)[nH]c2c1 | 11
COc1ccc(Cn2nnnc2C(c2ccc(C)cc2)N2CCN(C3CCCC3)CC2)cc1 (centres undefined) | 3
Cc1ccc(S(=O)(=O)NCC(c2cccnc2)N(C)C)cc1 (centres undefined) | 0
O=C1NCCN1Cc1cccc(Cl)c1 | -20
O=C(C1CCN(S(=O)(=O)c2cccc3cccnc23)CC1)N1CCN(C2CCCC2)CC1 | -20
O=C(CSc1ccccn1)Nc1ccc(Br)cn1 | -23
COc1ccc2[nH]c(=O)c(CN(Cc3ccc4c(c3)OCO4)C(C)=O)cc2c1 | -16
COc1ccc(-c2cc(C(=O)N3CCN(C(c4ccccc4)c4ccccc4)CC3)no2)cc1 | -4
